High-throughput results (PubChem)
An excerpt weighted towards active compounds, which were near 10% of everything screened.
PNC assembly inh: perinucleolar compartment assembly inhibition; PC3M PTB-GFP, PNC prevalence imaging, 16 h; stronger effect = lower value; activity change (PNC), negative = inhibition, % at 10 µM; 140,000 tested, 3.1% active;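 active means readout at or below -70, meaning at least 70% loss of cells showing the perinucleolar compartment, a nuclear body marking cancer cells; inconclusive means readout between -30 and a set limit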;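 further: plate controls were DMSO wells for no effect and camptothecin positive control wells for full effect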
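Compounds are pinned in duplicate onto adhered PC3M cells stably expressing GFP-tagged PTB and incubated 16 h at 37 C. Cells are then fixed, nuclei stained with Hoechst, and PNC-positive cells counted.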
HPGD block: blocks human HPGD enzyme activity. 150,000 tested, 4.3% active. AID 894. Potency, µM, inactives show at the top dose activity change, negative = inhibition, actives largely listed as inhibitors. purified HPGD, NADH fluorescence kinetic, PGE2 substrate. P15428; further: potency means the concentration at half of the fitted maximal effect
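NADH formation kinetics: reaction with 30 uM PGE2 and 1 mM NAD+ (final), 20 nM enzyme, Tris-HCl pH 8 with Tween 20, after 15 min compound preincubation at room temperature. Fluorescence change, last versus first of five reads.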
ALDH1A1 block: blocks purified human ALDH1A1 activity; AID 1030; Potency, µM (top dose mostly 75.3 µM), inactives show top-dose activity, negative = inhibition, most hits filed as inhibitors; P00352; 220,000 tested, 7.3% active; Purified ALDH1A1, NADH fluorescence, propionaldehyde substrate;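 further: potency means the concentration at half of the fitted maximal effect; plate controls were no enzyme wells and a reference inhibitor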
12-hLO inh: blocks human 12-lipoxygenase activity; Potency, µM (titrated, usually from 57.1 µM), for inactives: at the highest dose activity change, negative = inhibition, hits mostly inhibitors; purified 12-hLO, xylenol orange hydroperoxide absorbance; 150,000 tested, 0.12% active; AID 1452; active means well fitted inhibition curve with a large enough effect; inconclusive means small, poorly fitted or top-dose-only effect; further: potency means the concentration at half of the fitted maximal effect; nearly all actives have a fitted effect of over 55% in size
Target sequence (P18054 whole entry, looked up): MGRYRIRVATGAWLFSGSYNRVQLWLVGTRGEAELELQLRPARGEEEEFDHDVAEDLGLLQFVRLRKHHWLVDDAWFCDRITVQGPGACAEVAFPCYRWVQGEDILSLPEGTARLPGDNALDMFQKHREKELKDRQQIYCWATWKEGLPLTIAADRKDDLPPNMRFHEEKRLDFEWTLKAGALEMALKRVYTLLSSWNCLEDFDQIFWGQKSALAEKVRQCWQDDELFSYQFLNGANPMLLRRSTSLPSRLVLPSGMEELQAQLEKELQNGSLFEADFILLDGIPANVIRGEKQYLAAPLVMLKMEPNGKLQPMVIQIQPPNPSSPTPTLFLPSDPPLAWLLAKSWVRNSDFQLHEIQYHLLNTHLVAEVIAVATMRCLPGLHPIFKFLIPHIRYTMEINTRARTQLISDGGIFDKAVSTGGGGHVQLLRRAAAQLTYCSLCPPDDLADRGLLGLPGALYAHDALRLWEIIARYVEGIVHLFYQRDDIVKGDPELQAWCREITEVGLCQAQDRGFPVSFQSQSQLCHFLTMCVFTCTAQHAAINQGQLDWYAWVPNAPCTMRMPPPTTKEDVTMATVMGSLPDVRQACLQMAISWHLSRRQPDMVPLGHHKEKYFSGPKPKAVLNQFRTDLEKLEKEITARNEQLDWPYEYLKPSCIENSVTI
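Purified human 12hLO (150 nM final) was preincubated with compounds for 15 min at room temperature in 25 mM Hepes pH 7.0, 0.01% Triton X-100, then reacted with 40 uM arachidonic acid for 30 min. Hydroperoxide was detected with ferrous iron/xylenol orange.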
LMNA splice mod: LMNA splicing modulation; 200,000 tested, 0.01% active; Potency, µM (highest dose often 46.1 µM), for inactives: at the highest dose ratio change, negative = inhibition, usual class: inhibitors; HeLa LMNA splicing GFP/RFP minigene ratio, 48 h; AID 1487; active means well fitted inhibition curve with a large enough effect in the signal ratio, with a control signal flat, not every such curve was filed as active; inconclusive means small, poorly fitted or top-dose-only effect, or effect the other way, or a change in a side signal; the % refers to the signal ratio; further: potency means the concentration at half of the fitted maximal effect
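S3 HeLa stable clones carrying a lamin A-EGFP splicing minigene plus DsRed2 were seeded at 600 cells/well in Opti-MEM with 2% FBS, pin-dosed and incubated 48 h at 37°C. Acumen cytometry (488 nm) gave the GFP/RFP total-intensity ratio.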
Active calls of the source: *; ? = inconclusive; . = no result given; [ ] = another dose, or the depositor's remark. Unless noted, the call rests on the fitted dose curve; in most records, active means well fitted inhibition curve with a large enough effect (not every such curve was filed as active); inconclusive means small, poorly fitted or top-dose-only effect, or another doubt; inactive means no such curve, though single readings can be large or run the other way. Unless noted, on the % scale 0 is the no-effect control and ±100 the full control effect.

SMILES | PNC assembly inh | HPGD block | ALDH1A1 block | 12-hLO inh | LMNA splice mod
CCOc1ccc(-n2c(C)cc(C(=O)CCl)c2C)cc1 | . | . | 0.11µM* | . | ?
COc1ccc(Cn2nnnc2C(c2ccncc2)N2CCOCC2)cc1 (centres undefined) | -99* | -1% | 28µM* | -2% | 2%
Cc1csc(C2=C(O)CN(c3ccc4c(c3)OCCOCCOCCOCCO4)C2=N)n1 | -3 | -6% | 10% | 1% | 8%
N#CCC1c2ccccc2CCN1C(=O)Nc1ccc(Cl)cc1 (centres undefined) | -81* | -3% | -2% | 2% | -3%
CCOC(=O)c1cc(-c2ccccc2)n(CC(=O)Nc2ccc(OC)c(OC)c2)c1C | -88* | -5% | 8% | -2% | ?
CCOC(=O)CSc1nnc(CNc2ccc(Cl)cc2)n1-c1ccccc1 | 19 | -11% | 10µM* | -8% | 12%
CCOc1ccccc1CNS(=O)(=O)c1ccc2c(c1)CCCN2C(C)=O | . | . | . | . | -1%[46 µM]
CCOC(=O)C1(CCCc2ccccc2)CCN(C(=O)CCC2=NNC(=O)CC2)CC1 | . | . | 2µM* | . | -22%[46 µM]
c1ccc(-c2cccc(N3CC[C@@]4(CCCNC4)C3)c2)cc1 | . | -14% | ? | -12% | .
CCCCCCCOC(=O)c1ccc(OC(=O)c2cccnc2)cc1 | 25 | 22µM* | ? | -1% | 4%
COc1ccc(C(C)=O)cc1COc1ccc(F)cc1 | . | . | ? | . | 4%[46 µM]
O=C(c1cc(=O)c2ccccc2o1)N1CCCc2ccccc21 | ? | -16% | ? | -5% | 8%
Cc1noc(C)c1-c1nccc(NCc2ccccc2)n1 | . | . | 34% | . | ?
COc1cc(C2CC(=O)c3c([nH]c(C(=O)OC4CCCCC4)c3C)C2)cc(OC)c1OC (centres undefined) | . | . | . | . | -3%[46 µM]
COC(=O)c1ccccc1NC(=O)N1CCC(n2c(C)nc3cccnc32)CC1 | . | . | . | . | 2%[46 µM]
CCN1C(=O)c2cccc3c(S(=O)(=O)Nc4ncccc4C)ccc1c23 | 33 | -25% | 10µM* | -6% | -16%
O=[N+]([O-])c1cc(F)c2cccnc2c1O | . | . | 18µM* | . | ?
N#CCCN(C(=O)c1ccco1)c1ccccc1 | 30 | . | -11% | -3% | 0%
CN(C)CCN(C(=O)c1ccc(N2C(=O)CCC2=O)cc1)c1nc2cc3c(cc2s1)OCO3 | . | . | 20µM* | . | 7%[9.22 µM]
C/C(=N/NS(=O)(=O)c1ccc(Br)cc1)c1ccc(NC(=O)c2ccc(C)o2)cc1 | -16 | -13% | -7% | ? | -3%
CCNc1ncc2nc(-c3cccs3)c(=O)n(-c3ccc(OC)cc3)c2n1 | . | -13% | ? | 3% | .
Cc1cc(C)cc(NC(=O)c2cn3c4c(ccc(Cl)c4c2=O)OC(C)C3)c1 (centres undefined) | . | . | . | . | 6%[46 µM]
O=S(=O)(Nc1cccc(C(F)(F)F)c1)c1cccnc1 | 22 | -14% | 16% | -1% | 4%
C/C(=N/NC(=O)c1ccoc1C)c1ccc(NC(=O)C2CCCC2)cc1 | -87* | -14% | -7% | -2% | 0%
CC1=CC(=O)C(C(C)C)=CC1=NC(=O)c1ccc(C)cc1 | . | . | 18µM* | . | -16%[46 µM]
SMILES | PNC assembly inh | HPGD block | ALDH1A1 block | 12-hLO inh | LMNA splice mod
CCOC(=O)Cc1nnc(NC(=O)C(CC)Sc2nncn2C)s1 (centres undefined) | -85* | -16% | -11% | 0% | -15%
COC(=O)N1C2=C(c3ccccc3[C@@H]1CC(=O)Nc1ccc3ccc4cccc5ccc1c3c45)[C@@H]1C(=O)N(c3ccccc3)C(=O)[C@@H]1[C@H](C)C2 | . | ? | 10%[13.5 µM] | -15%[11.4 µM] | -6%[9.22 µM]
COc1ccc(C2CC(=O)C3=C(C2)Nc2ncnn2C3c2ccccc2)cc1 (centres undefined) | -107* | -14% | ? | -5% | -2%
C[N+]1(Cc2ccccc2)CCC(C(=O)OCC2CCCC2)CC1 (centres undefined) | . | . | 2% | . | .
Cc1onc(C(=O)N2CCOCC2)c1[N+](=O)[O-] | . | . | 25µM* | . | 20%[46 µM]
Cc1ccc(N2C(=O)CSC23C(=O)N(CC(=O)NCCc2ccccc2)c2ccccc23)cc1 (centres undefined) | . | . | . | . | -10%[46 µM]
Cc1cccc2c1N(CCOc1ccccc1Cl)C(=O)C2=O | -15 | -20% | 1% | 3% | -20%
COc1ccc(CCNC(=O)CSc2ccsc2[N+](=O)[O-])c(OC)c1 | . | . | 14µM* | . | -15%[46 µM]
O=C(Nc1ccccc1)N1CCc2scc[n+]2-c2ccccc21 | -3 | -8% | ? | -4% | 6%
Cc1cc(Cl)ccc1N=C1N=C(N)c2ccccc21 | -18 | -9% | 5% | 1% | -28%
CC(=O)NC1C(=O)N=C(SCC(=O)Nc2cccc(Cl)c2)NC1=O (centres undefined) | . | . | 28µM* | . | -14%[9.22 µM]
O=C(NCC(c1ccco1)S(=O)(=O)c1cccs1)c1ccccc1 (centres undefined) | . | . | . | . | 2%[46 µM]
O=C1N=c2ccccc2=C1c1sc(=S)n(-c2ccc(O)cc2)c1O | . | . | -1% | . | .
CC(=O)c1cccc(NC(=O)CSc2nnc3ccc(-c4ccc(Br)cc4)nn23)c1 | . | . | . | . | 1%[46 µM]
COc1ccc2nc3c(nc2c1)C(=O)c1ccccc1-3 | . | -4% | 3% | 3% | .
COc1cc(/C=C/C(C)=O)cc(OC)c1OC | 9 | -24% | -3% | -1% | -11%
CCc1ccc(C(=O)NCc2ccc(Cl)cc2)cc1 | 29 | -9% | 13% | 1% | -3%
COc1cccc(C2(O)CC(C(F)(F)F)=NN2C(=O)c2ccccn2)c1 (centres undefined) | . | . | -12% | . | -14%[46 µM]
CN(C)C(=O)CN1CCN(C(=O)CCl)CC1 | . | . | 2.8µM* | . | .
COCc1cc(C)nc(SCC[N+](C)(C)CC(=O)c2ccc(Br)cc2)c1C#N | . | . | 7.9µM* | . | 24%[46 µM]
Cc1ccc(S(=O)(=O)NC(=O)NCCc2ccccc2)cc1 | . | . | 4% | . | 16%[46 µM]
COc1ccc(CN(C(=O)Nc2ccc(C)c(F)c2)C2CCN(C(C)=O)CC2)cc1 | . | . | . | . | -12%[46 µM]
COc1cc2c(=O)n(Cc3ccco3)c(=O)n(CC(=O)c3cccc(Br)c3)c2cc1OC | ? | -6% | 1.1µM* | 1% | ?
O=C(/C=C/NNC(=O)c1ccc(Br)cc1)c1ccccc1 | -4 | -20% | 10µM* | ? | 6%
CC(C)CC1c2[nH]c3ccccc3c2CCN1CCCn1cccn1 (centres undefined) | . | . | -4% | . | .
SMILES | PNC assembly inh | HPGD block | ALDH1A1 block | 12-hLO inh | LMNA splice mod
COCCNC(=O)CN(C(=O)Cn1nnc2ccccc21)c1cc(C)cc(C)c1 | . | . | 11% | . | 16%[46 µM]
O=C(NC(=S)Nc1ccc2ncccc2c1)c1ccccc1 | . | . | 3.5µM* | . | -11%[46 µM]
COCCn1c(=O)c(-c2cc(F)cc(F)c2)nc2cnc(OCc3ccccc3)nc21 | . | -11% | ? | -1% | .
COC(=O)C1=C(C)Nc2nnnn2C1c1cccnc1 (centres undefined) | 95 | 35µM* | -7% | 5% | -14%
Cn1c(=O)[nH]c(=O)c2c1nc(N1CCCC1)n2CCCSc1nc2ccccc2o1 | 45 | 28µM* | -3% | -4% | ?
Cc1cccc(-n2c(=O)[nH]c3c(C(N)=O)nc(C(C)C)nc32)c1 | -100* | ? | -15% | 1% | 0%
CC(NC(=O)c1cccs1)c1nnc(SCc2ccc(Cl)cc2Cl)n1C (centres undefined) | -20 | -9% | 15% | -2% | 0%
CNC(=O)c1ccccc1NC(=O)c1c(O)c2c([nH]c1=O)CCCC2 | 41 | -6% | ? | -4% | -2%
